From PubChem BioAssay AID1159580 (chemical genetic matrix, 2015)
The whole screen tested about 5,500 compounds, of which about 2,000 (36%) were called active. Another 18% or so got no clear call; they are omitted. Cut-off read from the data, not from the text of the source: active = normalized growth mostly below about 0.91 (no sharp cut-off); inconclusive = no clear call, values can overlap the other calls; inactive = mostly above about 0.92. This is one part of the list.

Assay: chemical genetic growth profiling, strain panel (AID 1159580);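 note: tested at 20 µM; growth read once vehicle control cultures reached saturation at 30 °C; 1 = growth at the plate median or of vehicle wells; lower values mean less growth of the strain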
Details: growth OD

Measured: normalized growth

Cc1c(C(N)=O)cc([N+](=O)[O-])cc1[N+](=O)[O-]
inactive: S. cerevisiae deletion strains, locus YJR066W, strain TOR1, hits give low values 0.991 | S. cerevisiae deletion strains, locus YKL009W, strain mrt4, hits give low values 0.972 | S. cerevisiae deletion strains, locus YKL068W, hits give low values 0.982 | S. cerevisiae deletion strains, locus YKL085W, strain MDH1 (second series), hits give low values 1.02 | S. cerevisiae deletion strains, locus YKL085W, strain MDH1, hits give low values 1.02 | S. cerevisiae deletion strains, locus YKL160W, strain elf1, hits give low values 0.988 | S. cerevisiae deletion strains, locus YKL190W, strain CNB1, hits give low values 0.996 | S. cerevisiae deletion strains, locus YKR001C, strain vps1, hits give low values 0.993 | S. cerevisiae deletion strains, locus YKR026C, strain gcn3, hits give low values 1.02 | S. cerevisiae deletion strains, locus YKR091W, strain srl3, hits give low values 1.02 | S. cerevisiae deletion strains, locus YLL001W, strain dnm1, hits give low values 1.02 | S. cerevisiae deletion strains, locus YLL026W, hits give low values 1.02 | S. cerevisiae deletion strains, locus YLL041C, strain sdh2, hits give low values 1.02 | S. cerevisiae deletion strains, locus YLR027C, strain aat2, hits give low values 1.01 | S. cerevisiae deletion strains, locus YLR039C, strain RIC1, hits give low values 0.988 | S. cerevisiae deletion strains, locus YLR058C, strain SHM2, hits give low values 0.99 | S. cerevisiae deletion strains, locus YLR102C, strain apc9, hits give low values 0.97 | S. cerevisiae deletion strains, locus YLR113W, strain HOG1, hits give low values 1.07 | S. cerevisiae deletion strains, locus YLR221C, strain rsa3, hits give low values 1.03 | S. cerevisiae deletion strains, locus YLR258W, strain gsy2, hits give low values 1.04 | S. cerevisiae deletion strains, locus YLR262C, strain YPT6 (second series), hits give low values 1.02 | S. cerevisiae deletion strains, locus YLR262C, strain YPT6, hits give low values 1.01 | S. cerevisiae deletion strains, locus YLR268W, strain sec22, hits give low values 0.979 | S. cerevisiae deletion strains, locus YLR320W, strain mms22, hits give low values 1.05 | S. cerevisiae deletion strains, locus YLR330W, strain CHS5, hits give low values 0.994 | S. cerevisiae deletion strains, locus YLR342W, strain FKS1 (second series), hits give low values 0.984 | S. cerevisiae deletion strains, locus YLR342W, strain FKS1, hits give low values 1.02 | S. cerevisiae deletion strains, locus YLR357W, strain rsc2, hits give low values 0.999 | S. cerevisiae deletion strains, locus YLR370C, strain arc18, hits give low values 1.04 | S. cerevisiae deletion strains, locus YLR371W, strain rom2, hits give low values 0.963 | S. cerevisiae deletion strains, locus YLR384C, strain iki3, hits give low values 1.03 | S. cerevisiae deletion strains, locus YLR418C, strain cdc73, hits give low values 0.972 | S. cerevisiae deletion strains, locus YML016C, strain PPZ1, hits give low values 0.989 | S. cerevisiae deletion strains, locus YML032C, strain rad52, hits give low values 0.978 | S. cerevisiae deletion strains, locus YML120C, strain ndi1, hits give low values 1.03 | S. cerevisiae deletion strains, locus YML124C, strain tub3, hits give low values 0.979 | S. cerevisiae deletion strains, locus YMR058W, strain fet3, hits give low values 1.01 | S. cerevisiae deletion strains, locus YMR078C, strain ctf18, hits give low values 0.976 | S. cerevisiae deletion strains, locus YMR125W, strain sto1, hits give low values 0.962 | S. cerevisiae deletion strains, locus YMR129W, hits give low values 1.02 | S. cerevisiae deletion strains, locus YMR205C, strain PFK2, hits give low values 1 | S. cerevisiae deletion strains, locus YMR223W, strain ubp8, hits give low values 0.98 | S. cerevisiae deletion strains, locus YMR231W, strain pep5, hits give low values 1.03 | S. cerevisiae deletion strains, locus YMR263W, strain SAP30, hits give low values 0.997 | S. cerevisiae deletion strains, locus YMR307W, strain GAS1, hits give low values 1.02 | S. cerevisiae deletion strains, locus YNL067W, strain RPL9B, hits give low values 1.01 | S. cerevisiae deletion strains, locus YNL071W, strain lat1, hits give low values 1.02 | S. cerevisiae deletion strains, locus YNL128W, strain TEP1, hits give low values 0.965 | S. cerevisiae deletion strains, locus YNL183C, strain NPR1, hits give low values 0.98 | S. cerevisiae deletion strains, locus YNL209W, strain ssb2, hits give low values 1.02 | S. cerevisiae deletion strains, locus YNL233W, strain BNI4, hits give low values 1.01 | S. cerevisiae deletion strains, locus YNL248C, strain rpa49, hits give low values 0.923 | S. cerevisiae deletion strains, locus YNL250W, strain rad50, hits give low values 0.985 | S. cerevisiae deletion strains, locus YNL271C, strain bni1, hits give low values 0.97 | S. cerevisiae deletion strains, locus YNL298W, strain CLA4, hits give low values 0.975 | S. cerevisiae deletion strains, locus YNL307C, strain MCK1, hits give low values 0.978 | S. cerevisiae deletion strains, locus YNL322C, strain KRE1 (second series), hits give low values 1.03 | S. cerevisiae deletion strains, locus YNL322C, strain KRE1, hits give low values 0.991 | S. cerevisiae deletion strains, locus YNR049C, strain mso1, hits give low values 1.02 | S. cerevisiae deletion strains, locus YNR052C, strain pop2, hits give low values 0.966 | S. cerevisiae deletion strains, locus YOL006C, strain TOP1, hits give low values 0.984 | S. cerevisiae deletion strains, locus YOL012C, strain htz1 0.838 | S. cerevisiae deletion strains, locus YOL147C, strain pex11, hits give low values 0.978 | S. cerevisiae deletion strains, locus YOR001W, strain rrp6, hits give low values 1.03 | S. cerevisiae deletion strains, locus YOR061W, strain CKA2, hits give low values 0.99 | S. cerevisiae deletion strains, locus YOR069W, strain VPS5, hits give low values 0.981 | S. cerevisiae deletion strains, locus YOR070C, strain gyp1, hits give low values 1.02 | S. cerevisiae deletion strains, locus YOR080W, strain dia2, hits give low values 1.03 | S. cerevisiae deletion strains, locus YOR083W, strain WHI5, hits give low values 0.985 | S. cerevisiae deletion strains, locus YOR106W, strain vam3, hits give low values 0.981 | S. cerevisiae deletion strains, locus YOR136W, strain idh2, hits give low values 0.976 | S. cerevisiae deletion strains, locus YOR144C, strain elg1, hits give low values 0.978 | S. cerevisiae deletion strains, locus YOR184W, strain ser1, hits give low values 0.986 | S. cerevisiae deletion strains, locus YOR231W, strain MKK1, hits give low values 1.05 | S. cerevisiae deletion strains, locus YOR265W, strain rbl2, hits give low values 1.01 | S. cerevisiae deletion strains, locus YOR270C, strain vph1, hits give low values 1.01 | S. cerevisiae deletion strains, locus YOR290C, strain snf2, hits give low values 1.03 | S. cerevisiae deletion strains, locus YOR316C, strain cot1, hits give low values 0.965 | S. cerevisiae deletion strains, locus YPL051W, strain arl3, hits give low values 1.01 | S. cerevisiae deletion strains, locus YPL078C, strain atp4, hits give low values 0.974 | S. cerevisiae deletion strains, locus YPL106C, strain sse1, hits give low values 1.06 | S. cerevisiae deletion strains, locus YPL240C, strain hsp82, hits give low values 1.02 | S. cerevisiae deletion strains, locus YPL241C, strain CIN2, hits give low values 0.991 | S. cerevisiae deletion strains, locus YPL256C, strain CLN2, hits give low values 1.05 | S. cerevisiae deletion strains, locus YPR119W, strain clb2, hits give low values 0.982 | S. cerevisiae deletion strains, locus YPR141C, strain kar3, hits give low values 0.974 | S. cerevisiae deletion strains, locus YPR163C, strain tif3, hits give low values 0.975 | S. cerevisiae deletion strains, locus YPR167C, strain met16, hits give low values 0.981 | S. cerevisiae deletion strains, strain wtn01, hits give low values 0.971 | S. cerevisiae strains, strain wild type, hits give low values 0.996
